Screens: PubChem, National Center for Advancing Translational Sciences (NCATS)
Only some compounds are listed: those with a hit (about 8.7% of all), similar ones and a draw of the others.
VACV mCherry inh – qHTS for Stage-Specific Inhibitors of Vaccinia Orthopoxvirus: mCherry Reporter Primary qHTS | Potency, µM (top dose mostly 36.5 µM), for inactives: top-dose activity change, negative = inhibition, actives largely listed as inhibitors | Vaccinia virus mCherry reporter infection, fluorescence | 0.63% of 310,000 active; calls by dose curve; tested in A549 cells; further: nearly all actives have a fitted effect of over 35% in size
Pf growth 96h – Primary qHTS for delayed death inhibitors of the malarial parasite plastid, 96 hour incubation | P. falciparum luciferase reporter growth, 96 h | Potency, µM (top dose mostly 28.7 µM), for inactives: at the top dose activity change, negative = inhibition, hits mostly inhibitors | 6.9% of 320,000 active
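Cell-based qHTS: luciferase-tagged P. falciparum in erythrocytes (2% hematocrit, 0.05% parasitemia final) incubated with compounds for 96 hours, 37 C, 5% CO2; luciferase detection reagent then added and luminescence measured.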
AMA1-RON2 inh – qHTS for Inhibitors of AMA1-RON; Towards Development of Antimalarial Drug Lead: Primary Screen | Plasmodium falciparum AMA1 (3D7) - RON2 peptide interaction | AlphaScreen AMA1-biotinylated RON2 peptide binding | Potency, µM (series often up to 58.2 µM), for the others: at the highest dose activity change, negative = inhibition, most hits filed as inhibitors | 0.2% of 360,000 active | AID 720542, 2013;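 further: 0% = vehicle wells and -100% = peptide control; nearly all actives have a fitted effect of over 45% in size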
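AMA1 (3D7) with his tag at 25 nM final met compounds first, then biotinylated RON2 peptide at 25 nM; detection used donor plus acceptor beads, 10 µg/mL apiece, read by AlphaScreen after 30 min at room temperature.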
Pf growth 48h – Primary qHTS for delayed death inhibitors of the malarial parasite plastid, 48 hour incubation; P. falciparum luciferase growth in erythrocytes, 48 h; Potency, µM (top dose mostly 28.7 µM), for the others: at the top dose activity change, negative = inhibition, most hits filed as inhibitors; 5.9% of 310,000 active
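Parasite viability was followed by luminescence of a genomically integrated firefly luciferase. Cultures held 0.1% parasitemia at 2% hematocrit (final), incubated under 5% CO2 at 37 C.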
VACV Venus inh – qHTS for Stage-Specific Inhibitors of Vaccinia Orthopoxvirus: Venus Reporter Primary qHTS; 0.46% of 330,000 active; Vaccinia virus Venus reporter expression, fluorescence; AID 720580, 2013; Potency, µM (highest dose often 36.5 µM), for the others: at the highest dose activity change, negative = inhibition, most hits filed as inhibitors; calls by dose curve; tested in A549 cells; further: nearly all actives have a fitted effect of over 30% in size
* hit, by the source's call; i = inactive; ? = inconclusive; / = not tested or not shown; ! = not active in a repeat; [ ] = remark or other dose. Unless noted, the call rests on the fitted dose curve; in most records, active means well fitted curve in the direction sought with a large enough effect; inconclusive means small, poorly fitted or top-dose-only effect, or another doubt; inactive means no such curve, though single readings can be large; an effect the other way counts as inactive or inconclusive. Unless noted, on the % scale 0 is the no-effect control and ±100 the full control effect; potency means the concentration at half of the fitted maximal effect.

SMILES | VACV mCherry inh | Pf growth 96h | AMA1-RON2 inh | Pf growth 48h | VACV Venus inh
CC1Sc2n(c3ccccc3[n+]2C)N=C1c1ccccc1 (stereo not given) | -1% | -102% | 4% | 0.93µM* | -13%
CCN(CC)CCCNC(=O)c1c(O)c2ccccc2n(Cc2ccccc2)c1=O | ? | 44% | -29% | 9.3µM* | ?
NC(=O)c1oc2ccccc2c1NC(=O)c1ccc([N+](=O)[O-])o1 | ? | -20% | 0% | 9.3µM* | ?
CC1CCn2c(nc3cc(C(=O)NCc4ccc(F)cc4)ccc32)C1 (stereo not given) | -13% | / | / | / | -17%
CCOc1ccc(CCNS(=O)(=O)c2cc(Br)cc3c2N(C(C)=O)CC3)cc1OCC | 4% | / | / | / | 1%
COc1ccc([N+](=O)[O-])cc1NCc1cccc([N+](=O)[O-])c1 | ? | 26% | -12% | 0% | 10µM*
Cc1ccc(C(=O)COC(=O)c2cccc(NC(=O)c3ccc(Cl)cc3Cl)c2)cc1 | -25% | / | / | / | -20%
CCN[C@@H](C)Cc1cccc(C(F)(F)F)c1 | i | / | -7% | / | -7%
O=C(C#Cc1cccc([N+](=O)[O-])c1)c1ccccc1 | / | -7% | / | / | /
COc1ccc(C2CC(=O)N(c3ccccc3)C3=C2C(=O)CCC3)cc1 (stereo not given) | -9% | 0% | 10% | -5% | -8%
COc1ccc(OC)c(NC(=O)CSc2nc3ccccc3c(=O)n2CCC(=O)NC2CCCCC2)c1 | -11% | / | / | / | 1%
CCc1nc2ccccc2c(NC(=O)CN2CC(C)CC(C)C2)c1C (stereo not given) | 8% | 9.3µM* | -1% | -21% | 10%
CCOc1ccc2oc(=O)cc(CN3CCN(c4ccc(Cl)cc4)CC3)c2c1 | -10% | / | / | / | -9%
Cc1ccc(S(=O)(=O)N2CCN(C(=O)COc3ccc(Br)cc3)CC2)cc1 | -16% | ? | 7%[11.6 µM] | 13µM* | -18%
NC(=O)c1cc(-c2ccccc2)nc(N2CCOCC2)n1 | / | 3% | 11% | ? | -26%
CC(Sc1nccn1C)C(=O)Nc1ccccc1C#N (stereo not given) | -2% | / | / | / | 5%
CC1(C(=O)N/N=C/c2ccccc2)CC1(Cl)Cl (stereo not given) | i | 3.3µM* | 3% | 0% | -10%
O=C(Nc1ccccc1)C1C2CCCCC21 (stereo not given) | -9% | 60% | 20% | 15% | -11%
O=C(Oc1ccc(OC(=O)c2ccco2)c(S(=O)(=O)c2ccc(Cl)cc2)c1)c1ccco1 | -24% | 10µM* | 1%[2.32 µM] | 4% | -23%
CN(C)c1cccc2c1C(=O)c1ccccc1C2=O | -21% | -2% | 11µM* | 39% | -13%
Cc1ccc(NC(=O)CSc2nc3ccc(NC(=O)CCc4ccccc4)cc3s2)cc1 | 1% | / | / | / | 1%
CCc1nonc1NC(=O)COc1ccc(Cl)c(C)c1 | / | 4.1µM* | 4% | ? | /
CC(C)(C)c1ccc(C(=O)NCC(c2cccs2)S(=O)(=O)c2ccc(F)cc2)cc1 (stereo not given) | ? | / | / | / | -29%
COCCN1C(=O)N[C@@H](c2ccc(Br)cc2)C(C(=O)OC)=C1C | / | ? | / | -22% | /
CC(C)n1c(SCC(=O)Nc2ccc(F)cc2)nc2c(oc3ccccc32)c1=O | -6% | / | / | / | -9%
SMILES | VACV mCherry inh | Pf growth 96h | AMA1-RON2 inh | Pf growth 48h | VACV Venus inh
Cc1ccc(S(=O)(=O)N2CCOCC2)cc1NC(=O)CSc1nnc2cc(C)c3ccccc3n12 | -15% | 13µM* | -26% | 5.9µM* | -29%
O=C1[C@H]2[C@@H](c3ccc(Cl)cc3)N3C(=O)N(c4cccc(Cl)c4)C(=O)[C@@]3(Cc3ccccc3)[C@H]2C(=O)N1C1CCCCC1 | i | 5.9µM* | -3% | 2.1µM* | -21%
C=CCN(CC=C)C(=S)NCCc1ccc(OC)c(OC)c1 | -6% | ? | 10% | 13µM* | -6%
COc1ccc2c(c1)C1=NN(/C(C)=C\C(C)=O)C(c3ccccc3)C1CC2 (stereo not given) | -3% | 1% | 0% | 13µM* | -4%
CC1CN(C(=O)CCC(=O)NCc2ccccc2)c2cc(Cl)ccc2O1 (stereo not given) | ? | ? | 6% | ? | 1%
COc1cccc(NS(=O)(=O)c2ccc3[nH]cc(C(=O)NCCc4ccccc4)c(=O)c3c2)c1 | -5% | / | / | / | -5%
Cc1ccc(-n2cc(CNCC3CC(=O)N(C4CC4)C3)c(-c3cccc(C)c3)n2)cc1 (stereo not given) | / | 12µM* | -2% | ? | /
COC(=O)c1[nH]c2cc(OC)ccc2c1NC(=O)CCN1CCN(c2ccccc2)CC1 | / | / | -16% | -17% | /
COc1ccc(C(=O)Cn2c(C(=O)/C=C/c3ccccc3)nc3ccccc32)cc1 | / | / | -11% | 10µM* | /
CCOC(=O)CS(=O)(=O)c1ccccc1 | -11% | 2% | -11% | 2.9µM* | -7%
COC(=O)c1ccc2c(c1)C(C)(C)C(/C=C/c1ccc(O)cc1)=[N+]2C | / | 5.2µM* | ? | ? | /
CCOC(=O)C1=C(CN2CCN(c3cccc(OC)c3)CC2)NC(=O)NC1c1ccc(OC)cc1 (stereo not given) | -4% | / | / | / | -19%
COc1ccc(NC(=O)C(C)Sc2nnc3c4c(nc(-c5ccc(OC)cc5)n23)CC(C)(C)OC4)cc1 (stereo not given) | / | ? | -2% | 2.9µM* | /
COCCCNC(=O)c1cc2c(=O)oc3ccc(C)cc3c2s1 | -11%[7.34 µM] | / | / | / | -2%[7.34 µM]
CC(C)CC(OC(=O)c1cccs1)C(=O)NCc1ccco1 (stereo not given) | / | -8% | -5% | 13µM* | /
Cc1ccc(C)c(NC(=O)CSc2nnc(CNC(=O)c3ccccc3)n2-c2ccccc2)c1 | 5% | / | / | / | 10%
Cc1ccc(N2C(=O)CCSC23C(=O)N(Cc2ccccc2)c2ccccc23)cc1F (stereo not given) | -16% | / | / | / | ?
CCOc1ccc(OCC)c(NC(=O)CN2CCN(CC(=O)NC(C)C)CC2)c1 | / | 13µM* | -12% | -53% | /
